HCV inh = inhibitors of hepatitis C virus infection. Huh7.5.1 HCVcc-Cre infection, luciferase reporter, 44 h. Potency, µM (highest dose often 41.8 µM), usual class: inhibitors. actives 3.4% (n = 340,000). AID 651820
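Cells seeded at 1,000/well and cultured 4 h, then compounds added followed by HCVcc-Cre virus (~0.5 moi). After 44 h further culture, luciferase substrate was added, plates held 15 min at room temperature, and luminescence read for 15 sec.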
AmpC inh detg = blocks E. coli AmpC beta-lactamase in detergent assay. P00811. AmpC hydrolysis of nitrocefin, absorbance 480 nm, 0.01% Triton. Potency, µM (titrated, usually from 114 µM), actives largely listed as inhibitors. actives 0.041% (n = 370,000). AID 485294; further: nearly all actives have a fitted effect of over 25% in size
Target sequence (P00811 whole entry, looked up): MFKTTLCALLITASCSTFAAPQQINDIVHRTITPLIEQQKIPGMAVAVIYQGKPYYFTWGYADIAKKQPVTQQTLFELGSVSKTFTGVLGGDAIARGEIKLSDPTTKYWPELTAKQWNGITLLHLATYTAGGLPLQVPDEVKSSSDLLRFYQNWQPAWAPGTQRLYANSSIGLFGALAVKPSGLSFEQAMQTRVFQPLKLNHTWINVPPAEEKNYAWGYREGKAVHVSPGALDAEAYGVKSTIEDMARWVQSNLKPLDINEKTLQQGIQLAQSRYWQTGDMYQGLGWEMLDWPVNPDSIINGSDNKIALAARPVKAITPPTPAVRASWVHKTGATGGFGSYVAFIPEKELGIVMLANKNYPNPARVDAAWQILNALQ
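AmpC (5.3 nM in the dispensed reagent) in 20 mM phosphate pH 7.0 with 0.01% (detergent screen) or 0.0001% Triton X-100 was preincubated with compounds for 15 min at room temperature. Nitrocefin was then added from an 800 uM solution, and hydrolysis was followed at 480 nm.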
HCMV inh = inhibitors of human cytomegalovirus | AID 1259415 | HFF cells, HCMV-luciferase reporter, 72 h; hits give low values | actives 4.5% (n = 410,000) | activity change, negative = inhibition, % at 57.5 µM; in the data active means activity change below about -60%; inconclusive means no clear call, values can overlap the other calls; inactive means above about -39%
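Two-dose cell screen: HFF monolayers treated with compounds and infected with luciferase-expressing HCMV at 1 PFU/cell, 72 h at 37C, then lysed for luciferase measurement.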
AmpC inh no detg = inhibitors of E. coli AmpC beta-lactamase without detergent; P00811; AmpC nitrocefin hydrolysis, absorbance 480 nm, 0.0001% Triton; Potency, µM (top dose mostly 57.1 µM), usual class: inhibitors; actives 0.52% (n = 330,000); AID 485341; further: nearly all actives have a fitted effect of over 20% in size
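20 mM phosphate pH 7.0 + 0.01% (detergent screen) or 0.0001% Triton X-100; 5.3 nM AmpC reagent; cpd preinc 15 min RT; nitrocefin (800 uM stock) to start; A480 q20 s × 4 min; Activity was normalised to no-enzyme and no-compound control wells.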
FMDV inh = foot and mouth disease virus antiviral activity. FMDV antiviral cell-based qHTS. Potency, µM (titrated, usually from 57.9 µM), usual class: inhibitors. actives 1.2% (n = 410,000). AID 1159524; calls by dose curve; tested in HEK293T cells; further: read-out not given here; nearly all actives have a fitted effect of over 45% in size
Of the large screens only hits and unclear results are named; the others gave an inactive call; ! = not confirmed by another sample. Rows were chosen to be rich in hits. Some 7.3% of all compounds tested hit in one or more screens of this group. Unless noted, the call rests on the fitted dose curve; in most records, active means well fitted curve in the direction sought with a large enough effect; inconclusive means small, poorly fitted or top-dose-only effect, or another doubt; inactive means no such curve, though single readings can be large; an effect the other way counts as inactive or inconclusive.

CC(C)(C)OC(=O)n1cc(/C=N/NC(=O)c2ccco2)c2ccccc21	HCV inh inconclusive
CN(C)Cc1ccc(CNC(=O)COc2ccc3ccccc3c2)cc1	none
Cc1sc2ncnc(Sc3ccccc3C(=O)Nc3ccc(C#N)cc3)c2c1C	HCV inh 25µM, HCMV inh inconclusive
CN(Cc1cccc(-c2cccnc2)c1)C(=O)Oc1ccc([N+](=O)[O-])cc1	FMDV inh 35µM (no result: HCV inh, AmpC inh detg, AmpC inh no detg)
O=C(Nc1cccnc1)c1ccc(N2CCOCC2)c([N+](=O)[O-])c1	HCV inh inconclusive, AmpC inh detg inconclusive
O=C(CCc1nc(-c2cccs2)no1)NCc1ccc(F)cc1Cl	AmpC inh detg inconclusive, HCMV inh -62.9
C[C@@H](NC(=O)c1ncn(Cc2ccccc2)c1C(=O)N[C@H](C)c1ccccc1)c1ccccc1	HCV inh inconclusive
COc1ccccc1C/C(N)=N/OC(=O)c1cccc([N+](=O)[O-])c1C	HCV inh 10µM
CCOc1cccc(-c2cc(C(=O)Nc3ccon3)c3ccccc3n2)c1	HCV inh inconclusive, AmpC inh no detg 17.8µM, FMDV inh inconclusive
O=C(CS(=O)c1ccc(C(F)(F)F)cc1[N+](=O)[O-])Oc1ccccc1 (stereo unspecified)	HCV inh inconclusive, HCMV inh inconclusive, FMDV inh 28.2µM
COc1cccc(-c2nc(CS(=O)(=O)CC(=O)NC3CCC(C)CC3)c(C)o2)c1 (stereo unspecified)	HCV inh inconclusive, AmpC inh detg inconclusive
O=C(CCN1C(=O)C2C3C=CC(C3)C2C1=O)Nc1nccs1 (stereo unspecified)	HCMV inh -69
CC(NC(=O)COC(=O)Cc1ccc(Cl)cc1)c1ccccc1 (stereo unspecified)	none (no result: AmpC inh detg)
Cc1ccc(OCC(=O)Nc2ccc(N3CCN(C(=O)c4ccco4)CC3)cc2)cc1C	HCMV inh inconclusive, FMDV inh 14.1µM
CCOc1ccc(CCN2C(=S)N([C@@H](CC(C)C)CN3CCCC3CN3C(=S)NC[C@@H]3CC(C)C)C[C@@H]2Cc2ccc(O)cc2)cc1 (stereo partly specified)	HCV inh 0.56µM (no result: AmpC inh detg, AmpC inh no detg)
CC(NC(=O)CSc1nc2c(c(C(F)(F)F)n1)CCc1ccccc1-2)c1ccccc1 (stereo unspecified)	HCV inh 13µM, HCMV inh inconclusive, FMDV inh inconclusive
O=C(Oc1c(CN2CCOCC2)cc(Cl)c2cccnc12)c1ccccc1	HCV inh inconclusive, AmpC inh detg inconclusive, HCMV inh -96.5
CCN(CC)S(=O)(=O)c1cccc(NC(=O)CNc2cccc(S(=O)(=O)N3CCCC3)c2)c1	HCV inh 2.5µM, HCMV inh -88, AmpC inh no detg 28µM
C=COCCNC(=O)Nc1ccc(Cl)c(Cl)c1	HCV inh 10µM, HCMV inh -60 (no result: FMDV inh)
O=C(Nc1ccon1)c1cc(-c2ccccc2)nc2ccccc12	FMDV inh inconclusive
COc1ccccc1C(=O)Nc1nc2n(n1)C(c1ccc(F)cc1)C=C(c1ccc(Cl)cc1)N2 (stereo unspecified)	none (no result: HCV inh, AmpC inh no detg)
CN(C)c1ccc(C(CNS(=O)(=O)c2ccc(F)cc2F)N2CCOCC2)cc1 (stereo unspecified)	none (no result: HCV inh, AmpC inh no detg)
CSc1nsc(/C=C/Nc2ccc(F)cc2)c1C#N	none
CCn1cc(C(=O)N(C)Cc2ccc(OC(F)F)cc2)c(=O)c2ccc(C)nc21	none
CCN1C(=O)c2ccccc2Sc2ccc(C(=O)NCCC(C)C)cc21	HCV inh inconclusive
CSc1ncc(Cl)c(C(=O)Nc2ccc(C)c(C)c2)n1	HCV inh inconclusive
CN(C(=O)Nc1cccc(C(F)(F)F)c1)C1CCCCC1	HCMV inh -63
CCN(CC)C1CCN(C(=O)c2cnn(-c3nccc(-c4ccccc4OC)n3)c2-c2ccco2)C1 (stereo unspecified)	none (no result: HCV inh, AmpC inh detg, HCMV inh, AmpC inh no detg)
COc1ccccc1NC(=O)CN1CCN(CC(=O)Nc2ccc(OCc3ccccc3)cc2)CC1	HCMV inh inconclusive, FMDV inh inconclusive
Cc1c(C(=O)NCc2ccc3c(c2)OCCO3)sc(=O)n1Cc1ccc(S(=O)(=O)N(C)C)cc1	FMDV inh 14µM (no result: HCV inh, AmpC inh detg, AmpC inh no detg)
O=C1NC(=O)N2CCSC2(Cc2ccccc2)N1 (stereo unspecified)	HCMV inh -98 (no result: AmpC inh detg, AmpC inh no detg)
Cc1nc2c(c(C)nn2C(C)(C)C)c(C)c1CCC(=O)Nc1ccc(Br)cc1Br	none (no result: HCV inh, AmpC inh no detg)
CS(=O)(=O)c1ccc(S(=O)CC(=O)OCc2ccccc2)c([N+](=O)[O-])c1 (stereo unspecified)	HCV inh inconclusive, HCMV inh -100.9, FMDV inh 8.91µM
Cc1ccc(S(=O)(=O)Nc2cccc3c2O[C@H](CN(C)C(=O)Nc2ccc(C(F)(F)F)cc2)[C@@H](C)CN([C@H](C)CO)C3=O)cc1	none (no result: AmpC inh detg)
CCn1c(=O)c2cc(C(=O)Nc3cc(OC)c(OC)c(OC)c3)sc2c2ccccc21	FMDV inh inconclusive (no result: HCV inh, AmpC inh no detg)
C[C@H]1CN([C@@H](C)CO)C(=O)c2cc(NC(=O)C3CCCCC3)ccc2O[C@H]1CN(C)C(=O)Nc1ccc2c(c1)OCO2	HCV inh 1µM (no result: AmpC inh detg)
CC(=O)OC1CC[C@@]2(C)C3CC(=O)[C@]4(C)C(C(C)=O)=CCC4C3CC[C@H]2C1 (stereo partly specified)	none (no result: HCV inh, AmpC inh detg, HCMV inh, AmpC inh no detg)
COc1ccc(C(=O)Nc2cc(OC)ccc2OC)cc1	HCV inh 11µM
CC1(C(=O)Nc2cccc(C#N)c2)CCN1C(=O)Cc1ccc(-c2ccccc2)cc1 (stereo unspecified)	HCMV inh -61, FMDV inh 25µM (no result: HCV inh, AmpC inh detg, AmpC inh no detg)
CC(C)c1onc(C(=O)NCc2cccs2)c1[N+](=O)[O-]	HCMV inh -68.0
Cc1ccc(SCc2[nH]nc3c2C2(CCSCC2)C(C#N)=C(N)O3)cc1	AmpC inh no detg 28µM (no result: FMDV inh)
CCN(CC)S(=O)(=O)c1cccc(-c2nnc(SC(C)C(=O)NCCC3=CCCCC3)o2)c1 (stereo unspecified)	HCV inh 11.2µM!, HCMV inh inconclusive, FMDV inh inconclusive
Cc1ccc(-n2nc3c(=O)n(C(C)C(=O)NCCc4cccs4)nc(C)c3c2C)cc1 (stereo unspecified)	HCV inh inconclusive, FMDV inh inconclusive (no result: HCMV inh)
Cn1c(CCN2CCN(c3ccccn3)CC2)nc2cc(NC(=O)COc3ccccc3)ccc21	HCV inh 3.98µM, HCMV inh inconclusive, FMDV inh inconclusive
O=[N+]([O-])c1ccc(Sc2ccncn2)c([N+](=O)[O-])c1	HCMV inh -86, FMDV inh 28µM (no result: HCV inh, AmpC inh detg, AmpC inh no detg)
CCOc1ccc(CN2CCN(CC3=Cc4cccc(OC)c4OC3)CC2CCO)cc1 (stereo unspecified)	HCV inh 10µM, FMDV inh inconclusive
Cc1c(C(=O)NCc2ccccc2C(F)(F)F)sc(=O)n1Cc1ccc2ccccc2c1	HCMV inh -71 (no result: HCV inh, AmpC inh detg, AmpC inh no detg)
COc1cc(/C=N/NC(=O)c2ccc(O)cc2)ccc1Oc1ccc([N+](=O)[O-])cn1	HCV inh inconclusive, HCMV inh -62
CCCCNC(=O)C1(C)CCCCN1C(=O)c1cc(C)n(C(C)(C)C)n1 (stereo unspecified)	none (no result: HCV inh, AmpC inh detg, AmpC inh no detg)
COc1cccc(NC(=S)NC(=O)/C=C/c2ccc(F)cc2)c1	none
CCCCCn1c(=O)[nH]c2cc(C(=O)N3CCN(c4cccc(C)c4)C(C)C3)ccc2c1=O (stereo unspecified)	FMDV inh 16µM (no result: HCV inh, AmpC inh no detg)
COc1ccc(C(c2nnnn2Cc2ccccc2)N2CCN(c3nc4ccccc4s3)CC2)cc1 (stereo unspecified)	HCV inh inconclusive
O=C(N/N=C/c1ccc(OC(=O)c2ccccc2)cc1)c1ccc(CN2CCOCC2)cc1	AmpC inh detg inconclusive, FMDV inh inconclusive
CCc1nc(SCc2nc3ccccc3[nH]2)c2oc3ccccc3c2n1	HCV inh 7.9µM, HCMV inh inconclusive, FMDV inh inconclusive

Compound activity from PubChem BioAssay.
